{"source": "the supplement of paper PMC6555819", "data": [{"tested_on": "PPARg:RXRa 270nM:90nM, anti-RXR (NR concentration 270 nM, RXRa partner concentration 90 nM)", "test": "PBM binding z-score (relative to random genomic background probes); higher = stronger binding; sequences stand for … in GC…GCGATTGACAGCGTAGAATGAAGG", "method_in_brief": "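Binding buffer was PBS pH 7.4 with 2% milk, 0.02% Triton X-100, 1 mM DTT, 0.2 mg/mL BSA and 0.4 mg/ml salmon testes DNA. In it, ligand-free nuclear receptor dimers were incubated 1 h on custom Agilent 4×180K protein-binding microarrays carrying double-stranded probes. Antibodies against each partner (one per run) detected binding, and z-scores were calculated against random background probes after regression normalization of scanned fluorescence.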", "values": [{"sequence": "TGTCAAAGTTCAAAGGTAATGTAAGTATCCACAC", "PBM binding z-score": 7.39}, {"sequence": "GCTTGTAGATCTAGGTTAAGAAAGACTAAGCTAA", "PBM binding z-score": 0.539}, {"sequence": "TCTAGTTGGTCACGGAGGTCACATACGACGGGTA", "PBM binding z-score": 3.94}, {"sequence": "TGAATGAGGTTAAAGATCAGCGAACGTGGCGTCG", "PBM binding z-score": 6.26}, {"sequence": "TCTTGTACATCAATAGAGGTTAAGAAAGTGCGCT", "PBM binding z-score": 1.72}, {"sequence": "GGAACGCGGGCAAGTTGATAGCAGAGTTTGATGG", "PBM binding z-score": -0.889}, {"sequence": "AGTCAAAGTTCAGGACGAGGTAACGGAAAGCACG", "PBM binding z-score": 4.88}, {"sequence": "ACAGACAGGTGAGAGAAGGTAACTCAGCTGGACG", "PBM binding z-score": -0.247}, {"sequence": "TCATATAGGTAAATGCTAGGGGAAAGTCCGATCT", "PBM binding z-score": 2.13}, {"sequence": "CCTTACGGGTCACTCCAGGTTATTGCATCGGAGT", "PBM binding z-score": 3.54}, {"sequence": "GCAGACAGGAGAAACGCAGGTAACTCAGGGTGGC", "PBM binding z-score": -0.659}, {"sequence": "CCGAGTACGTTATGGGGCATTCAGGCAACGGTGA", "PBM binding z-score": -0.152}, {"sequence": "TCGAGTAGGCTAGTCGGGGCATTCAGCCAACATA", "PBM binding z-score": 0.0773}, {"sequence": "CCAGACAGGTGAAAGGTAACTCAGTCTGGTACGC", "PBM binding z-score": 5.9}, {"sequence": "CTCGAAAGGTCGGTTGAGGTGAGGATACGGATAA", "PBM binding z-score": 1.09}, {"sequence": "TTACCAAGGTGAAGGTAGTTGATCCCTCTGTAGA", "PBM binding z-score": 1.29}, {"sequence": "CCGACCGGGGCATAAGGTTACCATAAGCCAGCCC", "PBM binding z-score": 1.45}, {"sequence": "CATACAGGGTCAGCTCGGCCAGAGTAGGGACGGC", "PBM binding z-score": 2.64}, {"sequence": "ACTTGTTGGTCAGCTGAGGTCACACACAATTCGG", "PBM binding z-score": 2.46}, {"sequence": "CCTGCTAGGTAATGGTCAGCTAATCTACAGTATG", "PBM binding z-score": -0.104}, {"sequence": "CGTCCAGGGTCATAGGAGGTCAGTGAAGACAGAT", "PBM binding z-score": 5.78}, {"sequence": "CCTTACGGTTCACTCCAGGTTATAGCATCGGAGT", "PBM binding z-score": 0.77}, {"sequence": "AGTCAGAGTTCAGGACGAGGTAACGTAAAGCACG", "PBM binding z-score": 2.51}, {"sequence": "TCAGACAGGCGAAGGTAACTCAGGTACGCAGTCG", "PBM binding z-score": 1.53}, {"sequence": "CGCCCAAGGTCAGAGAGGTCAGTGAATGCCGAGT", "PBM binding z-score": 4.03}, {"sequence": "GCATATAGGTAATACAAAGTGAAAGTCCGATTGT", "PBM binding z-score": 0.884}, {"sequence": "CGAACTAGATCATCCAGGACAGTGAATACATTGA", "PBM binding z-score": -0.19}, {"sequence": "CTACCAAGGTGAACAAGGTGGTTGATTACTATTC", "PBM binding z-score": 0.416}, {"sequence": "ACATACGGGTCAACGAGGTTATAGCACGCGTATA", "PBM binding z-score": 4.94}, {"sequence": "CGTCCAAGGTCAAGGTCAGTAAAAGAGACTCGAA", "PBM binding z-score": 5.92}, {"sequence": "GCGACTGGGGCATCAGCAGGTAACCATAACTTAA", "PBM binding z-score": 0.685}, {"sequence": "ATATGTAGATTAGCTGGGGTCATTCAGACTAGGC", "PBM binding z-score": 2.53}, {"sequence": "ACTAGTTGGTCAGCTGAGGTCCCACACAATTCGG", "PBM binding z-score": -0.102}, {"sequence": "AGAGTGAGGTTATACGTAGATCAGGGAAGAAAGT", "PBM binding z-score": 1.19}, {"sequence": "GCTAGCAGGCCATTTGGGGCACTCAATGACGGGC", "PBM binding z-score": -0.278}, {"sequence": "GCTAGTTGGTCAGGAAAAGGTCACACACCGGTCG", "PBM binding z-score": 3.82}, {"sequence": "CCGACTGGGGCATAAGGTTACCACAAGCCAGCCC", "PBM binding z-score": 3.27}, {"sequence": "ACTAGTTGGTCAGCAGAGGTCACACACAATTCGG", "PBM binding z-score": 3.79}, {"sequence": "TCTTGTAGATCAAAGGTTAAAAAAGCCGAAGCCT", "PBM binding z-score": 8.18}, {"sequence": "CCGACTGGTGCATAAGGTTACCATAAGCCAGCCC", "PBM binding z-score": 1.03}]}]}
